# Shown are actives, neighbours in structure and some others; about 4% of the full set was active somewhere.
# TIM10 inh = growth inhibitors of TIM10 yeast strain. inhibition, % at 10 µM. S. cerevisiae TIM10 strain growth, BacTiter-Glo luminescence, 24 h. hit rate 1.4% among 330,000. AID 463195;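 active = inhibition of 40% or more at the single tested concentration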;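 also: wild-type TIM10 isogenic control strain grown at permissive 25 °C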
# tim23-1 inh = inhibits growth of tim23-1 mutant yeast; S. cerevisiae tim23-1 growth, BacTiter-Glo luminescence, 24 h; inhibition, % at 20 µM; hit rate 1.3% among 330,000; AID 463212;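 active = growth inhibition of the mutant yeast at or above 50%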;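 also: temperature-sensitive mutant grown at 25 °C; plate controls were DMSO-treated mutant yeast for no effect and medium wells lacking yeast for full effect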
# NALP1 inh = blocks the NALP1 inflammasome reconstituted in yeast; AID 2071; S. cerevisiae NALP1/ASC/caspase-1 growth, X-gal OD620, 72 h; inhibition, % at 10 µM; hit rate 0.61% among 280,000; in the data active = inhibition mostly above about 24%, no sharp cut-off; inactive = mostly below about 32%
# NLRP3 yeast inh = blocks the NALP3 inflammasome reconstituted in yeast; Yeast reconstituted NLRP3/ASC/caspase-1, beta-gal luminescence, 24 h; inhibition, % at 10 µM; hit rate 0.39% among 330,000; AID 2825;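 active = inhibition of 50% or more; inactive = inhibition below 50%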;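 also: plate controls were induced DMSO wells for no effect and uninduced yeast grown without galactose for full effect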
# tim10-1 inh = tim10-1 yeast growth inhibition. hit rate 2.2% among 330,000. AID 463190. S. cerevisiae tim10-1 ts strain growth, BacTiter-Glo, 24 h. inhibition, % at 20 µM;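 active = inhibition of at least 40%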;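 also: mutant grown at 25 °C; 0% = DMSO wells with yeast and 100% = wells holding no yeast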
# tim10-1 confirm = confirmation of tim10-1 mutant yeast growth inhibitors. S. cerevisiae tim10-1 ts strain growth, BacTiter-Glo, 24 h. hit rate 56% among 7,400. inhibition, % at 20 µM. shares compounds with tim10-1 inh;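 active = inhibition of yeast growth at or above a set limit in either of two repeat tests at 20 µM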;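 also: tim10-1 mutant grown at permissive 25 °C to find synthetic lethal compounds; 0% = DMSO yeast wells and 100% = medium wells without yeast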
# * marks the source's active call; other numbers are inactive results; / = no result given.
SMILES,TIM10 inh,tim23-1 inh,NALP1 inh,NLRP3 yeast inh,tim10-1 inh,tim10-1 confirm
CCOc1ccc(N2C(=O)/C(=C\c3ccccc3OC)S(=O)(=O)C2c2cccc([N+](=O)[O-])c2)cc1 (centres undefined),16.1,33.9,13.8,11.7,45.0*,41.4*
COC(=O)c1cc(=O)n(Cc2ccc(F)cc2)c(=Nc2ccccc2)s1,7.1,17.9,/,2.4,11.2,/
COc1c(/C=C2\SC(=Nc3ccccc3Cl)NC2=O)cccc1[N+](=O)[O-],24.5,47.0,4.6,31.3,43.7*,45.0*
Oc1c(Cl)cc(Cl)cc1CNn1cnnc1,18.3,-49.1,16.8,-31.1,9.0,/
CCOc1c(OC(C)=O)ccc(/C=C/c2ccc3cccc(OC(C)=O)c3n2)c1[N+](=O)[O-],13.5,29.7,14.3,5.2,5.8,/
CCOc1ccc(C2Nc3cccc4cccc(c34)N2)cc1OC,6.4,17.2,4.1,19.4,16.4,/
Cc1ccc(OCC(O)CNC2CCCC2)c(C)c1 (centres undefined),-1.1,-4.6,4.1,16.3,2.4,/
O=C(CC1Nc2c3ccccc3nc(=S)n2C1=O)NC1CCCCC1 (centres undefined),-2.7,4.6,1.6,11.7,6.9,/
COc1cc(CCC(=O)NNC(=O)c2cccc(Cl)c2)cc(OC)c1OC,1.3,-3.6,9.8,2.0,12.1,/
CCOC(=O)CNC(=O)C1COc2ccccc2O1 (centres undefined),-4.5,8.2,13.6,10.1,0.4,/
O=C(CSCc1cccc(Br)c1)N/N=C/c1ccc2c(c1)OCO2,14.4,36.8,12.8,22.6,43.2*,36.5*
COc1ccc(OC)c2sc(N3CCN(C(=O)c4ccc([N+](=O)[O-])s4)CC3)nc12,-86.8,-53.9,/,7.9,34.3,/
COc1ccc(OC(=O)c2cccc(S(=O)(=O)N3CC(C)OC(C)C3)c2)cc1 (centres undefined),13.0,24.8,/,18.8,18.8,/
CC(C)Sc1nc2c(c(=O)n(C)c(=O)n2C)n1Cc1ccc(Cl)cc1,-17.9,22.9,25.7,12.0,1.3,/
CSc1ccc(CN(C)C(=O)CNC(=O)c2sc3ccccc3c2Cl)cc1,3.9,24.0,-1.9,18.1,15.4,/
Cc1cccc(C)c1NC(=S)N(Cc1ccccc1)Cc1cccs1,24.1,34.1,-0.7,8.0,42.1*,39.2*
C/C(=N\NC(N)=S)C12CC3CC(CC(C3)C1)C2,26.4,46.2,-19.5,11.5,43.4*,-21.2
S=c1[nH]nc(COc2ccccc2)n1/N=C/c1cccc(Br)c1,23.7,21.5,14.0,17.3,44.9*,20.4
CCOC1(OCC)C(c2ccc(N)cc2)C(C#N)(C#N)C1(OCC)OCC (centres undefined),39.5,44.2,3.6,-5.6,41.9*,27.5
NC(=O)c1cccc2ccccc12,1.6,-1.1,-4.2,-3.7,0.8,/
CCOc1cc(/C=N/NC(=O)CN2CCOCC2)ccc1OCc1ccc(Cl)cc1,18.4,16.0,35.8,24.6,41.8*,10.2
C=CC[n+]1c(/C=C/c2ccc(OC(C)=O)c(OC)c2)ccc2ccccc21,20.8,33.7,17.6,24.9,56.9*,38.2*
CCCc1cc(=O)[nH]c(SCC(=O)NN(c2ccccc2)c2ccccc2)n1,18.4,8.6,2.0,18.0,9.1,/
O=C(Nc1ccccc1N1CCOCC1)c1cc(-c2ccncc2)nc2ccccc12,19.1,31.0,16.0,16.3,34.6,/
O=c1cc2[nH]c3ccccc3c(=O)n2nc1-c1ccccc1,-3.7,32.2,8.0,-3.9,4.9,/
SMILES,TIM10 inh,tim23-1 inh,NALP1 inh,NLRP3 yeast inh,tim10-1 inh,tim10-1 confirm
COc1ccc(Nc2nc(N)nc(CSC(=S)N3CCN(c4ccccc4)CC3)n2)cc1,4.3,24.3,32.0,-10.7,40.7*,9.4
O=[N+]([O-])c1ccc(/C=C/c2ccc3cccc([N+](=O)[O-])c3n2)cc1,14.3,26.2,4.2,13.7,45.3*,24.9
CCOC1(OCC)C(c2ccc(Cl)cc2)C(C#N)(C#N)C1(OCC)OCC (centres undefined),6.8,30.3,/,-2.7,46.8*,26.5
Cc1ccc(S(=O)(=O)n2ccc3cccnc32)cc1,0.6,15.1,0.2,43.8,8.4,/
Cc1cccc(/C=C2\Sc3ccc(C(=O)N4CCCCC4)cc3N(C)C2=O)c1,0.3,33.4,19.5,12.5,45.4*,-2.1
COc1ccc(OC)c2sc(N3CCN(C(=O)c4ccc5ncsc5c4)CC3)nc12,20.9,29.1,/,21.4,50.3*,21.4
Cc1ccc(SCC(=O)NC(=O)c2ccc(S(=O)(=O)N(C)C)cc2)cc1C,9.4,8.3,29.9,10.0,22.6,/
O=C(NCC1CCCO1)c1ccc2c(c1)N(Cc1ccccc1)CCS2 (centres undefined),11.7,39.7,6.8,4.0,41.3*,13.5
CCCN1C(=O)/C(=N\OCC(=O)Nc2ccc(C(C)C)cc2)c2ccccc21,13.8,39.1,41.9,9.3,47.8*,37.7*
CC(CCc1ccccc1)NS(=O)(=O)c1ccc(Cl)c(C(=O)O)c1 (centres undefined),10.9,1.8,6.0,7.0,12.5,/
[N-]=[N+]=NCCN1CCN(CCc2ccccc2)CCC1=O,-3.9,3.5,22.6,0.1,0.3,/
Fc1ccccc1CNc1ccc(Cl)c(Cl)c1,13.5,30.2,-1.2,18.5,61.3*,68.9*
COC(=O)c1cc(Cl)cc(Cl)c1OS(=O)(=O)N(C)C,-3.1,24.1,-9.7,-15.5,40.7*,9.9
COc1ccc2[nH]c3c(N4CCC(O)(c5cccc(C(F)(F)F)c5)CC4)ncnc3c2c1,9.2,3.5,-0.8,21.9,42.1*,16.2
O=C1C(Cc2ccccc2)Nc2ncnc(N3CCc4ccccc4C3)c2N1Cc1ccc(Br)cc1 (centres undefined),22.8,40.1,/,13.0,41.3*,23.4
Nc1nonc1-n1nnc(C(=O)N/N=C/c2ccccc2F)c1CN1CCc2ccccc21,-5.2,33.4,13.0,17.9,46.0*,16.4
CC(=O)[C@H]1[C@H](C#N)C[C@H]2[C@@H]3CC=C4C[C@@H](O)CC[C@]4(C)[C@H]3CC[C@@]21C,35.8,38.6,25.7,8.7,40.6*,33.9*
Cc1ccc(NC(=S)NCCSc2ccc(Cl)cc2)c(C)c1,-7.6,24.5,11.0,32.0,30.7,/
Cc1cccc2c1N(CCOc1ccc(C(C)(C)C)cc1)C(=O)C2=O,27.6,42.9,28.4,13.3,46.1*,33.0*
Cc1ccc(NC(=O)CCCCCCCCCCC2COCCO2)c(C)c1 (centres undefined),-19.0,1.7,24.1,-8.2,19.9,/
NC(=O)Nc1ccc(C(=O)OCC(=O)N2CCc3ccccc3C2)cc1,8.8,-0.3,/,14.6,-2.2,/
CCCCc1ccc(NC(=S)Nc2cccnc2)cc1,15.4,22.7,4.5,10.6,35.9,/
COCCN1CN(S(=O)(=O)c2cccc(Cl)c2)c2nc3ccccc3nc21,18.7,39.2,0.2,9.0,45.4*,10.2

# Assay outcomes: PubChem, Sanford-Burnham Center for Chemical Genomics
